# Data as given in PubChem BioAssay (NCATS).
# Where “and” joins values, the source holds several entries; their conditions need not be identical. Equal entries are not always repeated. Records with an inconclusive call do not appear. A number with no mark means an inactive call. Calls of active or inactive are those of the source. Calls come from the whole dose curve; as a rule, active = well fitted activation curve with a large enough effect; inconclusive = small, poorly fitted or top-dose-only effect; inactive = no such curve, though single readings can be large or run the other way.
# Target: Cellular tumor antigen p53 (Homo sapiens) (UniProt P04637)
# Assay: Primary qHTS for small molecule compounds that upregulate eGFP-tagged delta133p53alpha (in N-terminal) cells. (AID 2060322); note: nearly all actives have a fitted effect of over 75% in size;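 for activation: cells pre-induced with doxycycline then dosed without doxycycline; series mostly up to about 56 µM; 0% = DMSO vehicle and 100% = reference activator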
# Conditions: NCI-H358 eGFP-delta133p53alpha fluorescence, 24 h; activation: hits give high values
# How it was run: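 NCI-H358 cells pre-induced 24 h with 10 ng/ml doxycycline for eGFP-delta133p53alpha, plated dox-free and exposed 24 h at 37C to titrated compounds. Fixed, Hoechst-stained; gated GFP peak intensity by laser scanning cytometry, normalized to DMSO (0%) and 57.5 uM 5-azacytidine (100%).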
# Potency is the fitted concentration of half-maximal effect.
# Cellular tumor antigen p53 (Homo sapiens), sequence (P04637 whole entry, looked up): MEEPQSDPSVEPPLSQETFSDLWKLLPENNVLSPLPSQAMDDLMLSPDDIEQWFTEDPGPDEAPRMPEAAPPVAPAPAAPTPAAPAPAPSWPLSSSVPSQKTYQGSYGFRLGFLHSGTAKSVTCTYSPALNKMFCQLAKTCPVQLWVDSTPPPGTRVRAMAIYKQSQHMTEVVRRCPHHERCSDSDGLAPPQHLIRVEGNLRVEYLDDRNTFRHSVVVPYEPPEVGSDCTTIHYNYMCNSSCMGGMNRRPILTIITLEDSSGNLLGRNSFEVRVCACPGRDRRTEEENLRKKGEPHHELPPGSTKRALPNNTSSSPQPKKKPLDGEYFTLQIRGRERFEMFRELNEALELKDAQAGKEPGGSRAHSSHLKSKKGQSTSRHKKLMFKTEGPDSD
SMILES,Potency,activation
Cc1ccc(S(=O)(=O)c2ccc([N+](=O)[O-])o2)cc1,8.49 µM (active),
Clc1cccc(COc2cncc(N3CCNCC3)n2)c1,,14.8%
CCNC(=O)OC1CCN(c2nncc3cc(OC)c(OC)cc23)CC1,,-7.67%
N[C@H]1Cc2ccccc2N(O)C1=O,,13.7%
COc1cc(CC2COC(c3ccc(OC4OC(CO)C(O)C(O)C4O)c(OC)c3)C2CO)ccc1O (stereo unspecified),,-20.6%
N#Cc1ccc(C(=O)N2CCC3(CC2)N=C(N)c2c(F)ccc(F)c2N3)cn1,,6.21%
Cc1onc(-c2c(Cl)cccc2Cl)c1C(=O)N[C@@H]1C(=O)N2[C@@H]1SC(C)(C)[C@@H]2C(=O)O,,-9.21% and 6.21%
Oc1ccc(CC2NCCc3cc(O)c(O)cc32)cc1 (stereo unspecified),,-12.9%
Cc1cc(Cl)ccc1COc1ccnn1-c1cc(C(=O)O)ccn1,,5.67%
CCN(CC)CCOCCOC(=O)C(CC)(CC)c1ccccc1,,-4.3%
O=c1[nH]c2cccc(N3CCN(Cc4ccc(-c5ccccc5)cc4)CC3)c2o1,,-3.82%
N#Cc1ccc(-c2cnc3[nH]cc(NC(=O)c4cccnc4)c3c2)cc1,,-4.46%
O=C1C[C@@H](c2ccc(O)cc2)Oc2cc(O)ccc21,,4.3%
CC/C=C\[C@H](O)[C@H](O)C1=C(C)C(=O)[C@]2(O1)C(=O)N[C@@](O)(C(=O)c1ccccc1)[C@@H]2O,,-14.5%
NC(N)=NCCC[C@H](NC(=O)c1sccc1NS(=O)(=O)c1cccc2nsnc12)C(=O)O,,-11.5%
Cc1cn(C[C@H](N)C(=O)O)c(=O)n(Cc2ccsc2C(=O)O)c1=O,,15.3%
C[S+](CC[C@H](N)C(=O)[O-])C[C@H]1O[C@@H](n2cnc3c(N)ncnc32)[C@H](O)[C@@H]1O (stereo partly specified),,12.3%
COc1cccc(OC)c1C(=O)N[C@@H]1C(=O)N2[C@@H]1SC(C)(C)[C@@H]2C(=O)O,,-33.3% and -3%

SMILES,Potency,activation
COC(=O)[C@]1(Cc2ccc(O)c(CC=C(C)C)c2)OC(=O)C(O)=C1c1ccc(O)cc1,,1.53%
N[C@@]1(C(=O)O)CC[C@H]2[C@H](C(=O)O)[C@H]21,,-12.3%
NC(=O)[C@H]1CCS[C@@H]2C[C@]3(CCCN3C(=O)Cc3ccc(NC(=O)COc4ccc(Cl)cc4Cl)cc3)C(=O)N12,,19%
C=C1C(=O)O[C@H]2C[C@@H](C)[C@@H]3CCC(=O)[C@@]3(C)C[C@H]12,10.7 µM (active),
NCc1ccc(OCCCc2sc(-c3ccc4c(c3)/C(=N/Nc3nc5ccccc5s3)CCC4)nc2C(=O)O)cc1,,7.64%
O=C(O)c1cccc(-c2noc(-c3ccccc3F)n2)c1,,19.2% and 2.33% and 1.9%
CC(O)(C#Cc1ccc2c(c1)N(c1nc(N)ncc1Cl)CC2)c1nccs1 (stereo unspecified),,-1.22%
CCOC(=O)[C@H](CCc1ccccc1)N[C@@H](C)C(=O)N1C(=O)N(C)C[C@H]1C(=O)O,,12.6% and 0.333%
O=C(CCN1CCN(C(=O)OCc2cc(Cl)cc(Cl)c2)CC1)c1ccc2[nH]c(=O)oc2c1,,10.1%
C=C1CC[C@@H]2[C@](C)(CO)[C@H](O)CC[C@@]2(C)[C@@H]1CC(=O)C1=CCOC1=O,,9.16%
CCC(=O)c1cc(-c2ccc(Cl)cc2)n(-c2ccc(S(N)(=O)=O)cc2)c1C,,0.955%
OC[C@H]1O[C@@H](n2cnc3c2NC=NC[C@H]3O)C[C@@H]1O,,-7.16%
CCC(C)C(N)C(=O)NCCN1CCOCC1 (stereo unspecified),,23%
CC(C)(CC(=O)N1CCCC1)NCC(=O)N1C[C@@H](F)C[C@H]1C#N,,0.333%
O=C(CCl)Nc1cccc(NC2=NS(=O)(=O)c3ccccc32)c1,26.9 µM (active),
O=C(Nc1cc(C(F)(F)F)cc(C(F)(F)F)c1)c1cnc(Cl)nc1C(F)(F)F,30.1 µM (active),
Fc1ccc(-c2nc(C3CCNCC3)sc2-c2ccnc(NC3CC3)n2)cc1,26.9 µM (active),
O=C(O)c1n[nH]c2c1C[C@H]1C[C@@H]21,,-8.11%
